Results on 14 compounds are retold here after PubChem BioAssay.

Active and inactive are the calls of the source.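 How the source made its calls, unless noted: active means fluorescence slope higher than the sample average by over 3 SD (cut at about -0.22 in these data, passing the limit was not always enough); inactive means the rest.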

The nature of assay [1]: inhibitors of TNFa-induced NFkB p65 translocation, primary screen, imaging, HUVEC, MLSMR starter and 10KST1 sets (AID 438;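 active means inhibition above 20% together with a positive visual image hit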;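 further: compound added about 3h40 before a 20 min TNFalpha stimulation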;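 on inhibition: signal is the nuclear over cytoplasmic p65 intensity ratio per well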). Particulars: HUVEC TNFa-induced p65 nuclear translocation; cell count: measured here: nuclei count (cytotoxicity indicator), at 2.08 µM; inhibition: at 2 µM, stronger effect = higher value, 0% TNFa-plus-vehicle, 100% no-TNFa wells.
Assay [2] is described as follows: inhibitors of mutant huntingtin aggregation, primary screen, imaging, exon1htt(103Q)mCFP cells, high-content imaging (AID 483;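 active means visual image review flags a hit and inhibition of aggregation exceeds 20%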;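 further: compound exposure lasted 3 days before fixation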;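 on nuclei count: percent of the per-plate median nuclei count of sample wells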). Particulars: exon1htt(103Q)mCFP cell line, aggregate imaging, at 2 µM; inhibition of aggregation: stronger effect = higher value; nuclei count: measured here: cell count, toxicity.
Assay [3] is described as follows: inhibitors of E-selectin induction by TNFa, primary screen, imaging, HUVEC, immunofluorescence, MLSMR starter and 10KST1 sets (AID 487;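 active means visually confirmed hit in the image check and inhibition above 20%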;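 on inhibition: signal is fraction of cell area covered by stained E-selectin grains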;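 on nuclei count: 100% = median nuclei count of all wells on the same plate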). Particulars: HUVEC TNFalpha-induced E-selectin immunofluorescence imaging, at 2 µM; inhibition: stronger effect = higher value; nuclei count: measured here: cell number, toxicity.
Assay [4] deals with Voltage-gated potassium channel subunit beta-2 (Rattus norvegicus) (UniProt P62483). The assay is described as follows: KvBeta enzyme negative modulators, primary screen, biochemical, NADPH fluorescence (AID 622).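 Further: slope of raw intensity against log time taken from 70 to 1610 s.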 Particulars: recombinant KvBeta, 4-cyanobenzaldehyde reduction, at 10 µM, stronger effect = higher value.
For assay [5] the target is unchanged. The assay is described as follows: KvBeta positive modulators, primary screen, biochemical, NADPH fluorescence (AID 623;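 active means NADPH fluorescence slope more negative than the mean of all samples by about 3 SD, 99.7% confidence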;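 further: fluorescence intensity change per second fitted from 20 to 320 s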). The note with it: Recombinant KvBeta, NADPH fluorescence decrease slope, 10 min; at 10 µM; stronger effect = lower value.
Assay [6] concerns the target Alpha-2C adrenergic receptor (Homo sapiens) (UniProt P18825). Briefly: modulators of alpha2C/GIRK thallium flux, primary screen, cell-based, HEK293 alpha2C/GIRK1/2 (AID 624;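 active means fluorescence slope after compound addition differing from the mean of all screened samples at 99.7% confidence, in either direction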;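 further: slope of fluorescence ratio to pre-addition baseline per second over 15 to 24 s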). The note with it: thallium flux BTC fluorescence, at 10 µM, actives lie on both sides.
The nature of assay [7]: inhibitors of Sendai virus-induced IRF3 signaling, primary screen, TLR/RLR signaling modifier project, cell-based, Sendai virus stimulus, luciferase, 10K MLSCN set (AID 602276;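 active means inhibition at or above 50% at 10 µM; inactive means inhibition below 50%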;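 further: firefly luciferase from ISG56 promoter only with Renilla not read in this screen; 0% = Sendai virus plus DMSO and 100% = medium plus DMSO without virus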). The note with it: HEK293 RL24 IRF3 luciferase reporter, at 10 µM, stronger effect = higher value. In general terms: Reporter assays use an easily measured gene product as a stand-in for the process of interest.

The nature of assay [8]: inhibitors of poly I:C-induced TLR3 signaling, primary screen, cell-based, poly I:C stimulus, luciferase, 10K MLSCN set (AID 602277;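 active means inhibition of the reporter signal at or above 50%; inactive means inhibition below 50%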). Particulars: HEK293-TLR3 RL24 IRF3 luciferase reporter, at 10 µM, stronger effect = higher value.

Voltage-gated potassium channel subunit beta-2 (Rattus norvegicus), sequence (P62483 whole entry, looked up): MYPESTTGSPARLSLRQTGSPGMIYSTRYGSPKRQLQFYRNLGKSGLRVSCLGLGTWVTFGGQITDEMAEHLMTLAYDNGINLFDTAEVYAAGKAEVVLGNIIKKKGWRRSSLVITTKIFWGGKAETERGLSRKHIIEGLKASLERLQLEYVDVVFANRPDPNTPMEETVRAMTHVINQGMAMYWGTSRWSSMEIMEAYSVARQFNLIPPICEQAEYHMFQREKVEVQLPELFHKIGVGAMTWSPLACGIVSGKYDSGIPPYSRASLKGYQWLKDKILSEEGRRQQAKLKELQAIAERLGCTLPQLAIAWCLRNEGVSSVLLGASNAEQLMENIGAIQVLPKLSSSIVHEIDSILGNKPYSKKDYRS
Alpha-2C adrenergic receptor (Homo sapiens), sequence (P18825 whole entry, looked up): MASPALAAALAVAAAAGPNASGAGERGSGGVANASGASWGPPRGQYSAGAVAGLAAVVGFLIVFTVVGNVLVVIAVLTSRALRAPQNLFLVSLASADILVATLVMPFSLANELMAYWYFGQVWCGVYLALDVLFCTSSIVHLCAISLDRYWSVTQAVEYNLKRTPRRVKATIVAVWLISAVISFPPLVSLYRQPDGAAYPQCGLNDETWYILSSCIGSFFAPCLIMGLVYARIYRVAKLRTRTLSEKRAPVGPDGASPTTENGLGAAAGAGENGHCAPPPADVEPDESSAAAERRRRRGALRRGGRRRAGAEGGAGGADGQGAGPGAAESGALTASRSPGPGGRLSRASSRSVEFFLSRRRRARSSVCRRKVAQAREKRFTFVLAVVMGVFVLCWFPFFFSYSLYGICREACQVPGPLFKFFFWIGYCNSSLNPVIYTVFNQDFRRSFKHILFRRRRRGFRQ

What is called inhibition is the relative decrease from the control value, in per cent. In the case of `CCOC(=O)c1ccc(NCc2nc3ccccc3[nH]2)cc1`, in assay [1], the cell count was determined as 670. Besides, the inhibition is -7.9% (inactive) in assay [1], -46% (inactive) in assay [3], -76.1% (inactive) in assay [7] and -152% (inactive) in assay [8]. Moreover, in assay [2], the inhibition of aggregation is -14.3% (inactive). In addition, the nuclei count is 102% in assay [2] and 126% in assay [3]. In addition, in assay [4], the fluorescence slope is -0.558 (inactive). Also, the NADPH fluorescence slope in assay [5] was 2.8e-05 (inactive). In addition, in assay [6], the slope was 0.00739 (inactive).

For the compound `Nc1c(S(=O)(=O)c2cccs2)c2nc3ccccc3nc2n1CC1CCCO1` (centres undefined), the cell count in assay [1] came to 667. The inhibition in assay [1] was -7.3% (inactive); in assay [3] it was -71.1% (inactive); in assay [7], 10.7% (inactive); in assay [8] it was 35.1% (inactive). In assay [2], the inhibition of aggregation was -6% (inactive). The values for the nuclei count in assay [2] and in assay [3] were 117% and 141%, respectively. For the same compound, the fluorescence slope in assay [4] was -0.0861 (active). For the same compound, the NADPH fluorescence slope in assay [5] was 2.8e-06 (inactive). Also, the slope in assay [6] is 0.00409 (inactive).

For the compound `CC(=O)NC(CCS(C)(=O)=O)C(=O)Nc1cc(C)on1` (centres undefined), the cell count in assay [1] is 676. The inhibition was -2.9% (inactive) in assay [1], -36.9% (inactive) in assay [3], 25.9% (inactive) in assay [7] and 7.35% (inactive) in assay [8]. In addition, the inhibition of aggregation in assay [2] is 26.2% (inactive). Further, the nuclei count came out at 62.5% in assay [2] and 114% in assay [3]. The fluorescence slope in assay [4] is -0.533 (inactive). Also, the NADPH fluorescence slope in assay [5] was 2.6e-05 (inactive). Further, in assay [6], the slope is 0.00682 (inactive).

For the compound `CCCC1(C(=O)OC)NC(c2cc(OC)c(OC)c(OC)c2)C2C(=O)N(CC)C(=O)C21` (centres undefined), the cell count in assay [1] amounted to 582. In addition, the inhibition in assay [1] is 5.5% (inactive); in assay [3], -37.6% (inactive); in assay [7], -10.2% (inactive); in assay [8], 2.76% (inactive). The inhibition of aggregation in assay [2] was 8.1% (inactive). Also, the nuclei count in assay [2] was determined as 111%; in assay [3] it was 110%. Moreover, in assay [4], the fluorescence slope is -0.48 (inactive). The NADPH fluorescence slope in assay [5] was 3.3e-05 (inactive). Moreover, in assay [6], the slope is 0.0052 (inactive).

In the case of `CCOc1cc(C(=O)Nc2ccon2)cc(OCC)c1OCC`, in assay [1], the cell count came to 795. Moreover, the inhibition in assay [1] is 0.3% (inactive); in assay [3] it was -35.9% (inactive); in assay [7] it was 17.9% (inactive); in assay [8] it was 15.6% (inactive). Further, the inhibition of aggregation in assay [2] is -40.4% (inactive). Further, the values for the nuclei count in assay [2] and in assay [3] were 104% and 108%, respectively. In assay [4], the fluorescence slope is -0.387 (inactive). In addition, the NADPH fluorescence slope in assay [5] was 1.3e-05 (inactive). The slope in assay [6] was 0.00341 (inactive).

Take `COc1ccccc1Nc1ccc(C(=O)NC2CCCCC2)cn1`: the cell count in assay [1] was 406. The inhibition in assay [1] is 1% (inactive); in assay [3], -13.6% (inactive); in assay [7] it was -10.5% (inactive); in assay [8], -22.4% (inactive). For the same compound, the inhibition of aggregation in assay [2] was 1.1% (inactive). The nuclei count is 108% in assay [2] and 110% in assay [3]. Also, the fluorescence slope in assay [4] was -0.39 (inactive). The NADPH fluorescence slope in assay [5] was -5.7e-05 (inactive). The slope in assay [6] is 0.00711 (inactive).

Turning to `COc1ccc(OCCSc2nc3ccccc3n2CC(=O)O)cc1`, the cell count in assay [1] is 321. The inhibition in assay [1] was -9.2% (inactive); in assay [3], -133% (inactive); in assay [7], 16.6% (inactive); in assay [8], 20.3% (inactive). In addition, in assay [2], the inhibition of aggregation was -1.3% (inactive). The values for the nuclei count in assay [2] and in assay [3] were 108% and 133%, respectively. The fluorescence slope in assay [4] is -0.356 (inactive). The NADPH fluorescence slope in assay [5] is -5.2e-05 (inactive). The slope in assay [6] is 0.00591 (inactive).

In the case of `CCCCOc1ccc(C(=O)N2CCC(C)CC2)cc1`, the cell count in assay [1] was 323. Also, the inhibition in assay [1] is 7.9% (inactive); in assay [3], -13.8% (inactive); in assay [7], -4.61% (inactive); in assay [8] it was -21% (inactive). Moreover, the inhibition of aggregation in assay [2] was -8.4% (inactive). The values for the nuclei count in assay [2] and in assay [3] were 99.9% and 87%, respectively. In addition, the fluorescence slope in assay [4] was -0.434 (inactive). In addition, the NADPH fluorescence slope in assay [5] was -5.1e-05 (inactive). The slope in assay [6] was 0.00442 (inactive).

For the compound `CC1(C)CC(=O)CC(=Nc2ccc(C(=O)O)cc2)C1`, the cell count in assay [1] stood at 487. In addition, the inhibition was 4.2% (inactive) in assay [1], 2.7% (inactive) in assay [3], 6.49% (inactive) in assay [7] and 42.2% (inactive) in assay [8]. For the same compound, the inhibition of aggregation in assay [2] was 10.3% (inactive). In addition, the nuclei count in assay [2] came out at 89.1%; in assay [3], 112%. Moreover, in assay [4], the fluorescence slope is -0.497 (inactive). Also, the NADPH fluorescence slope in assay [5] is -5.1e-05 (inactive). Moreover, the slope in assay [6] was 0.0073 (inactive).

Take `C=CCn1c(=O)n(CCOC)c(=O)c2sc3ccccc3c21`: the cell count in assay [1] was 733. For the same compound, the inhibition in assay [1] is -3.4% (inactive); in assay [3], -34% (inactive); in assay [7], -6.44% (inactive); in assay [8], 51% (active). Also, in assay [2], the inhibition of aggregation is -12% (inactive). The nuclei count in assay [2] was 87.6%; in assay [3] it was 102%. The fluorescence slope in assay [4] is -0.566 (inactive). The NADPH fluorescence slope in assay [5] was -3.7e-05 (inactive). The slope in assay [6] is 0.00805 (inactive).

`O=C(NCCN1C(=O)C2C3C=CC(C3)C2C1=O)N1CCOCC1` (centres undefined): the cell count in assay [1] was found to be 549. For the same compound, the inhibition in assay [1] was -4.5% (inactive); in assay [3], -8.6% (inactive); in assay [7], 3.84% (inactive); in assay [8], 27.8% (inactive). Moreover, the inhibition of aggregation in assay [2] was 7.2% (inactive). The values for the nuclei count in assay [2] and in assay [3] were 52.3% and 69.7%, respectively. Moreover, in assay [4], the fluorescence slope was -0.586 (inactive). For the same compound, the NADPH fluorescence slope in assay [5] is -1e-05 (inactive). Moreover, the slope in assay [6] is 0.00653 (inactive).

Regarding `COc1ccc(C(=O)N2CCN(C(=O)c3ccco3)CC2)cc1OC`, the cell count in assay [1] came out at 546. Besides, the inhibition is -3.9% (inactive) in assay [1], -184% (inactive) in assay [3], 13.2% (inactive) in assay [7] and 13.7% (inactive) in assay [8]. Further, the inhibition of aggregation in assay [2] was -2.2% (inactive). Further, the nuclei count is 108% in assay [2] and 199% in assay [3]. Besides, the fluorescence slope in assay [4] is -0.401 (inactive). In assay [5], the NADPH fluorescence slope was -3.4e-05 (inactive). Further, in assay [6], the slope was 0.00558 (inactive).

On to `O=C(Cn1nc(Cc2ccncc2)c2ccccc2c1=O)N1CCN(C(=O)c2ccco2)CC1`, for which the cell count in assay [1] worked out at 780. The inhibition in assay [1] was -7.3% (inactive); in assay [3], -15.2% (inactive); in assay [7], -0.346% (inactive); in assay [8], 21.1% (inactive). Further, the inhibition of aggregation in assay [2] was -29.3% (inactive). The results for the nuclei count in assay [2] and in assay [3] were 110% and 112%, respectively. Besides, in assay [4], the fluorescence slope is -0.58 (inactive). The NADPH fluorescence slope in assay [5] was -2.7e-05 (inactive). Also, the slope in assay [6] is 0.0062 (inactive).

On to `CCN(C(=O)CCc1nc(-c2ccccc2F)no1)c1cc(OC)ccc1OC`, for which the cell count in assay [1] was found to be 403. The inhibition was 6.7% (inactive) in assay [1], -20.9% (inactive) in assay [3], -11.3% (inactive) in assay [7] and -31% (inactive) in assay [8]. For the same compound, the inhibition of aggregation in assay [2] is -4.7% (inactive). The nuclei count in assay [2] was found to be 110%; in assay [3], 115%. Besides, in assay [4], the fluorescence slope is -0.425 (inactive). Besides, in assay [5], the NADPH fluorescence slope was 1.9e-05 (inactive). The slope in assay [6] was 0.00445 (inactive).
